From the supplement of paper PMC6555819

Assays:
Experiment in all cases: PBM binding z-score (relative to random genomic background probes); higher = stronger binding; sequences stand for … in GC…GCGATTGACAGCGTAGAATGAAGG
[1] = system: FXR:RXRa (NR concentration 270 nM, RXRa partner concentration 90 nM)
Method in brief: (§1)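 Custom Agilent 4×180K protein-binding microarrays carried double-stranded probes. Their 34-nt variable regions held direct-repeat seeds, single-nucleotide variants, half-site ablations and random human genomic background sequences. Arrays were incubated 1 h with ligand-free nuclear receptor dimers in PBS pH 7.4, 2% milk, 0.02% Triton X-100, 1 mM DTT, 0.2 mg/mL BSA and 0.4 mg/ml salmon testes DNA. Antibodies against each partner (one per run) detected binding, and scanned fluorescence was regression-normalized. Binding z-scores use random background probes as reference.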

[2] = system: LXRa:RXRa (NR concentration 270 nM, RXRa partner concentration 90 nM)
Method in brief: as §1

[3] = system: LXRa homodimer (NR concentration 270 nM)
Method in brief: as §1

[4] = system: LXRb:RXRa (NR concentration 270 nM, RXRa partner concentration 90 nM)
Method in brief: as §1

[5] = system: LXRb homodimer (NR concentration 270 nM)
Method in brief: as §1

[6] = system: PPARa:RXRa (NR concentration 270 nM, RXRa partner concentration 90 nM)
Method in brief: as §1

[7] = system: PPARg:RXRa (NR concentration 180 nM, RXRa partner concentration 90 nM)
Method in brief: as §1

[8] = system: PPARg:RXRa 270nM:90nM, anti-RXR (NR concentration 270 nM, RXRa partner concentration 90 nM)
Method in brief: as §1

[9] = system: PPARg:RXRa 30nM:10nM, anti-RXR (NR concentration 30 nM, RXRa partner concentration 10 nM)
Method in brief: as §1

[10] = system: PPARg:RXRa 90nM:30nM, anti-RXR (NR concentration 90 nM, RXRa partner concentration 30 nM)
Method in brief: as §1

[11] = system: PPARg:RXRa DBDmut IVT, anti-RXR (DBD mutation: RXRa K156A/R161A, NR concentration 270 nM, RXRa partner concentration 90 nM)
Method in brief: as §1

[12] = system: PPARg:RXRa IVT, anti-PPARg (NR concentration 270 nM, RXRa partner concentration 90 nM)
Method in brief: as §1

[13] = system: PPARg DBDmut:RXRa IVT, anti-PPARg (DBD mutation: PPARg1 K132A/R137A, NR concentration 270 nM, RXRa partner concentration 90 nM)
Method in brief: as §1

[14] = system: PPARg DBDmut IVT, anti-PPARg (DBD mutation: PPARg1 K132A/R137A, NR concentration 270 nM)
Method in brief: as §1

[15] = system: PPARg homodimer (NR concentration 180 nM)
Method in brief: as §1

[16] = system: PXR:RXRa (NR concentration 270 nM, RXRa partner concentration 90 nM)
Method in brief: as §1

[17] = system: PXR homodimer (NR concentration 270 nM)
Method in brief: as §1

[18] = system: RARa:RXR (NR concentration 270 nM, RXRa partner concentration 90 nM)
Method in brief: as §1

[19] = system: RARa homodimer (NR concentration 270 nM)
Method in brief: as §1

[20] = system: RARb:RXRa (NR concentration 270 nM, RXRa partner concentration 90 nM)
Method in brief: as §1

Sequence	PBM binding z-score [1]	PBM binding z-score [2]	PBM binding z-score [3]	PBM binding z-score [4]	PBM binding z-score [5]	PBM binding z-score [6]	PBM binding z-score [7]	PBM binding z-score [8]	PBM binding z-score [9]	PBM binding z-score [10]	PBM binding z-score [11]	PBM binding z-score [12]	PBM binding z-score [13]	PBM binding z-score [14]	PBM binding z-score [15]	PBM binding z-score [16]	PBM binding z-score [17]	PBM binding z-score [18]	PBM binding z-score [19]	PBM binding z-score [20]
TCATATAGGTAATAGAGGTGAAAGTCGGCATCTA	1.47	1.99	0.555	1.43	0.0572	2.96	2.3	3.61	4.55	4.02	4.53	4.06	1.5	0.929	0.919	1.12	0.895	1.92	1.02	1.27
TCATATACGTAAATGCTAGGTGAAAGTCCGATCT	0.742	0.449	0.327	0.861	0.278	0.771	0.633	2.14	3.51	2.66	2.16	0.926	0.89	1.72	0.664	0.565	0.25	0.743	0.987	0.357
GCACCAAGGTGAATAGGTCGTTGATGAGTAGGCG	0.712	0.592	-0.472	0.429	-0.835	2.37	1.17	1.62	0.404	0.742	2.07	2.2	-0.106	-0.894	1.01	0.721	-0.261	1.6	-0.487	1.93
CTACCAAGGTGAACAAGGTCGTCGATTACTATTC	1.41	1.49	0.0578	1.95	-0.568	2.77	1.41	1.59	0.0715	0.943	2.69	2.94	0.293	-0.426	1.09	2.61	0.761	2.65	0.41	2.27
GCGGACAGGTGAAACGCAGGTAACTCAGGGTGGC	-0.363	-0.0756	-0.541	-0.243	-1.43	0.799	0.338	-0.205	-1.01	-0.756	1.08	0.64	-0.773	-1.81	-0.69	-0.362	-0.597	0.177	-1.07	0.934
ATATGTAGGTTATGGGTCATTCAGGTTGGTTCGC	3.1	3.26	1.87	3.22	1.22	5.51	9.66	8.74	8.22	9.39	7.25	7.26	2.55	1.93	3.33	4	1.51	3.63	2.31	2.52
TAGCCTAGGTCATGGGGCAGTATACCACGCGAAC	4.95	3.44	0.357	3.37	0.499	4.39	5.11	4.52	1.89	3.69	1.45	3.74	0.479	0.305	1.67	1.78	-0.439	3.21	-0.03	3.79
GCTACTAGTTGAAAGGGCAACCGAATGATTCTCG	0.0739	0.67	-0.0669	0.754	-0.373	2.62	3.76	5.17	3.07	5.08	0.65	1.33	0.246	-0.547	0.922	0.637	-0.0671	1.32	-0.371	1.95
GCTCGGATGACAAGGTCAGAGCTTTGTCCGTAGA	0.982	1.15	-0.396	0.805	-1.32	1.93	0.116	0.444	-0.707	-0.161	0.0806	0.0489	-1.27	-1.25	0.624	1.51	-0.626	2.09	-1.1	2.61
CCTACTGGGCAATTCAGAGGTCATTGATCATATG	2.49	4.41	6.82	3.68	0.374	3.51	0.682	2.06	0.0551	0.942	1.37	1.97	0.00726	-0.498	2.09	4.71	2.44	4.45	0.887	2.82
AGTCAAAGTTCACTAGGGAACGTAAGATTCAGCT	5.18	5.47	2.42	3.27	0.67	4.19	6.45	6.13	3.52	5.22	0.937	3.63	0.753	0.755	2.24	3.94	2.56	2.71	0.63	4.57
CCTTACGGGTCACTGACAGGTTATGGCATTTGGA	5.56	4.1	0.253	3.08	-0.323	5.03	4.2	4.62	1.67	3.02	3.42	3.8	0.363	-0.311	3.61	3.77	-0.0581	4.95	1.29	4.04
CGAACGAGGGCATGAGTGGATAGCAAATGCCGAT	0.364	0.334	-0.533	0.059	-0.983	1.22	1.27	0.947	0.0449	0.449	2.74	1.85	-0.478	-0.831	-0.474	0.213	-0.305	0.373	-0.274	1.91
TCTGCTAGGTCAGTTGGTCAGGTAACGAGCTGCC	1.03	0.456	-0.298	0.248	0.236	1.48	0.452	1.74	1.15	1.3	2.56	3.24	0.0917	0.385	0.478	0.0993	-0.744	0.735	-0.871	3.3
GCGACTGGGGCAACAGCAGGTTACCATAACTTAA	0.03	1.28	-0.408	0.734	-0.94	1.25	1.43	1.47	-0.0459	0.485	4.72	3.85	-0.661	-0.485	0.0811	0.146	-0.288	0.56	-0.561	1.02
GCATATAGGTAATACAAGGTGAAAGTTCGATTGT	1.05	2.54	0.814	1.37	-0.201	2.67	3.47	4.13	2.29	3.58	3.93	3.61	1.22	1.17	1.2	1.86	0.639	2.6	1.1	0.778
TTACCAAGGTGAAAGGTTGTTGATGCACGCCTTG	1.23	1.15	-0.416	1	-0.595	3.78	5.72	6.02	4.55	6.25	2.7	4.17	0.253	0.316	0.571	1.28	-0.373	2.32	0.397	1.63
TCTAGTTGGTCACGGAGGTCACACCCGACGGGTA	3.19	3.31	2.4	3.2	0.762	3.73	3.54	4.03	3.5	3.66	2.48	4.28	1.28	1.19	2.95	4.15	1.24	4.2	1.58	3.79
GGAACGACGGCAAGTTGATAGCAGAGTTTGATGG	-0.255	-0.528	-0.627	-0.839	-0.999	-0.669	0.538	-0.859	-0.288	-0.679	-0.476	-0.312	-0.309	-0.721	-0.705	-0.547	0.0619	-0.23	-0.783	-0.715
TCTGCTAGGTCAGTTGGTCAGCCAACGAGCTGCC	0.772	0.762	-0.677	0.196	-0.0137	1.52	0.643	1.9	1.52	1.51	2.34	2.92	2.07	0.334	0.252	0.152	-0.764	0.399	-1.63	3.3
ACTTACGGGTCAACAAGGTTATAGCACGCGTATA	6.88	4.7	0.809	4.4	1.05	6.09	5.69	5.32	2.2	4.02	3.06	4.26	1.25	1.13	2.14	4.49	1.48	4.77	1.05	4.49
TAGCCTAGGTCAGATCGGGCCAGTAGACGCTATA	2.39	0.985	-0.414	0.183	-0.713	1.45	0.406	0.586	-0.637	0.224	0.0206	1.03	-0.87	-1.34	0.0238	0.619	-0.847	0.622	-1.52	2.99
TTACCAAGGTGAGCTCAGGTCGTTGATCCAACTC	1.26	0.561	-0.29	0.42	-1.08	0.894	-0.199	0.203	-0.185	-0.151	1.23	1.8	0.00673	-0.46	-0.274	3.09	-0.622	0.823	-0.956	1.33
GCGACTGGGGCAAAGCAGGTTATCATAAGGTTGG	0.502	0.29	-0.027	0.318	-0.831	1.41	1.29	1.17	-0.476	0.229	4.56	3.61	-0.685	-0.693	-0.345	0.44	-0.841	0.549	-0.943	0.894
CCTACTGGGCCAAAGGTCATTTATTCCAATGCTC	4.91	5.02	5.54	5.19	1.7	6.68	12.4	10.4	11	11.5	5.13	6.94	0.54	0.179	5.03	5.54	1.8	6.34	2.22	4.25
CGTCCAGGGTCAGAGAGGTCAGTGAATGCCGAGT	5.65	4.8	1.62	4.15	-0.103	4.87	3.32	4.21	1.19	2.81	1.59	2.32	-0.324	-0.926	3.95	6.01	9.1	5.52	1.6	4.77
